Source: PubChem BioAssay (National Center for Advancing Translational Sciences (NCATS))
ELG1 genotoxic: induces genotoxicity in HEK293T cells with luciferase-tagged ELG1 | Potency, µM (highest dose often 46 µM), actives largely listed as activators | actives 1.3% (n = 330,000) | AID 504466 | HEK293T ELG1-luciferase reporter, luminescence, 16 h; also: nearly all actives have a fitted effect of over 60% in size
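After overnight (16 hr) compound treatment at 37 °C, ELG1-luciferase HEK293T cells were lysed with ONE-Glo; luminescence quantified 30 min later at room temperature.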
FLuc counter: counter-screen for miR-21 project: firefly luciferase inhibitors or activators; P08659; purified FLuc, Km substrates, luminescence inhibition; Potency, µM (top dose mostly 57.5 µM), most hits filed as inhibitors; actives 6.9% (n = 360,000); AID 588342; also: nearly all actives have a fitted effect of over 55% in size
Target sequence (P08659 whole entry, looked up): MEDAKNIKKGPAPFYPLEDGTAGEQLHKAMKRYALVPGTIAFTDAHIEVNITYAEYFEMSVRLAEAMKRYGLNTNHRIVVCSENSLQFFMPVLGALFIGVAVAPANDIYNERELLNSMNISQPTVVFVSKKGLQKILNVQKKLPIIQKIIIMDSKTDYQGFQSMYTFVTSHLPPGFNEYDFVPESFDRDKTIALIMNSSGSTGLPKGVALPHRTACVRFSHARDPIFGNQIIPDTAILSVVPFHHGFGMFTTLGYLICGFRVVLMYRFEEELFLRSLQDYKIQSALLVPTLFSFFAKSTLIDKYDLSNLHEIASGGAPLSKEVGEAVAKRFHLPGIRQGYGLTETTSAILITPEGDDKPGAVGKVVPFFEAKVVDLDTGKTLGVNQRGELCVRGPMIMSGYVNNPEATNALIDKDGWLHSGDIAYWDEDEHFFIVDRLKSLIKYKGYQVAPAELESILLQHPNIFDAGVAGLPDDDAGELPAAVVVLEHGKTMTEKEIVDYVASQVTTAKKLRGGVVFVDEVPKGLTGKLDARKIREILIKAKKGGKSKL
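Purified P. pyralis luciferase, 10 nM final, with Km-level 10 uM D-luciferin and 10 uM ATP in 50 mM Tris acetate pH 7.5, 10 mM Mg acetate, 0.01% Tween-20, 0.05% BSA; 6-point qHTS titration about 60 µM downward; luminescence read.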
Rab9 prom act: activates the Rab9 promoter; Huh7 Rab9 promoter-luciferase reporter, luminescence, 24 h; Potency, µM (top dose mostly 9.22 µM), hits mostly activators; actives 2.8% (n = 320,000); AID 485297; also: nearly all actives have a fitted effect of over 60% in size
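Luciferase signal after 10 min detection reagent at ambient indicates Rab9 promoter upregulation; stably transfected Huh7 cells were treated 24 h with compound in DMSO at 37 °C, 5% CO2.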
NPC1 prom act: activators of NPC1 promoter. Huh7 NPC1 promoter luciferase reporter, 24 h. Potency, µM (series often up to 9.22 µM), usual class: activators. actives 2.4% (n = 320,000). AID 485313; also: nearly all actives have a fitted effect of over 60% in size
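Stable NPC1-promoter luciferase Huh7 line; cpd (DMSO) 24 h, 37 °C, 5% CO2; Amplite luciferase reagent 10 min RT; luminescence readout. qHTS format.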
SMN2 splice up: increases expression of the SMN2 splice variant; HEK293 SMN2-luciferase splicing reporter, luminescence, 30-36 h; Potency, µM (series often up to 46.1 µM), actives largely listed as activators; actives 2.8% (n = 210,000); also: nearly all actives have a fitted effect of over 55% in size
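qHTS luciferase splicing reporter: luminescence rises when SMN2 exon 7 is included in transfected HEK293 cells. Compound exposure lasted 30-36 h at 37C, with 4.5 mM final sodium butyrate as control, followed by a ONE-Glo read.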
Numbers stand for hits; . = inactive; ? = inconclusive; / = no result given; ! = not active in a repeat; [ ] = another dose, or the depositor's remark. Hits are enriched below; roughly 7.5% of the tested compounds scored in any of these assays. Calls follow the shape of the dose curve; as a rule, active = well fitted curve in the direction sought with a large enough effect; inconclusive = small, poorly fitted or top-dose-only effect, or another doubt; inactive = no such curve, though single readings can be large; an effect the other way counts as inactive or inconclusive.

SMILES	ELG1 genotoxic	FLuc counter	Rab9 prom act	NPC1 prom act	SMN2 splice up
S=C(Nc1ccccc1)Nc1ccc(OCc2ccccc2)cc1	.	.	.	.	.
O=C(c1cccs1)N1CCN(C(=O)c2cn(-c3ccccc3)nc2-c2ccccc2)CC1	.	/	/	/	/
COc1ccccc1NC(=O)CSc1nnc(NC(=O)Nc2ccc(C)cc2)s1	/	2.1µM	/	/	/
CC(c1ccco1)N(C(=O)COc1ccc(Cl)cc1Cl)c1ccccn1 (stereo not given)	2.3µM	4.3µM	?	.	.
O=C(Nc1nnc(SCC(=O)N2CCCCC2)s1)c1c(F)cccc1F	.	.	.	.	/
O=C(CSc1ccc(-c2ccc(Br)cc2)nn1)N1CCOCC1	.	15.1µM	.	.	.
O=C(Nc1cccc(-c2ccc(N3CCOCC3)nn2)c1)c1ccc(F)cc1F	?	1.1µM	2.8µM	2.8µM	/
Cc1ccc(NC(=O)Nc2cnccn2)cc1C	.	21.3µM	?	.	/
O=C(NCC1CCCO1)C(c1cccnc1)N(C(=O)Cc1cccs1)c1ccccc1 (stereo not given)	.	10.7µM	?	?	.
CCCCN(C(=O)COC(=O)c1ccc(C=O)cc1)c1c(N)n(CCC)c(=O)[nH]c1=O	.	.	.	.	/
O=C(COc1ccc2c(c1)OCO2)Nc1ccccc1F	?	6µM	?	?	.
CSc1ccccc1NC(=O)c1ccccc1C	.	.	.	.	.
c1ccc2oc(-c3csc(N4CCOCC4)n3)cc2c1	?	0.757µM	0.501µM	1.26µM	3.16µM
CCOC(=O)CSc1nnc(NC(=O)c2ccc3c(c2)OCO3)s1	.	1.1µM	.	.	/
CCOc1ccc(Nc2oc(-c3ccc(COc4ccc(OC)cc4)o3)nc2C#N)cc1	/	.	/	/	/
O=C(CN(Cc1ccccc1Cl)C(=O)c1csnn1)NC1CCCC1	.	.	.	.	/
CNC(=O)c1ccc(-c2ccc(F)cc2)s1	18µM	9.5µM	?	?	?
CC1=CN2C(=N)/C(=C/c3ccc(Sc4ccc(Cl)cc4)o3)C(=O)N=C2S1	.	.	.	.	.
Cc1csc(NC(=O)Cc2ccc(F)cc2)n1	?	?	3.5µM	?	/
CCCCOC(=O)c1ccc(NC(=O)c2ccccc2OC)cc1	.	?	.	.	.
CC(=O)Nc1ccc2c(c1)ncn2C	.	.	.	.	.
NC(=O)c1ccccc1NC(=O)c1ccc(-c2ccc(Br)cc2)o1	/	/	/	/	.
Cc1ccc2nc(-c3ccc(NC(=S)NC4CC(C)(C)NC(C)(C)C4)cc3)sc2c1	?	11µM	?	?	?
COc1cccc(CNc2ccc(Br)cn2)c1O	?	1.5µM	2.8µM	1µM	14µM
O=C(CSc1nc2cc(C(=O)NC3CCCC3)ccc2c(=O)n1CC1CCCO1)c1cccc(Cl)c1 (stereo not given)	/	.	/	/	/
SMILES	ELG1 genotoxic	FLuc counter	Rab9 prom act	NPC1 prom act	SMN2 splice up
COc1ccc(NC(=O)c2ccc(-c3ccc([N+](=O)[O-])cc3)o2)cc1	.	.	.	.	.
COc1ccc(/C=N/NC(=O)C(N)=O)c(OC)c1OC	.	.	.	.	.
Cc1ccc(C(=O)Nc2nnc(S(=O)(=O)N3CCCCCC3)s2)cc1	.	9.5µM!	.	.	/
COc1ccc(/C=N/Nc2nc(-c3ccc(Cl)cc3)cc(C(F)(F)F)n2)cc1OC	.	?	.	.	.
Cc1c(C(=O)Nc2cccc([N+](=O)[O-])c2)csc1-c1ccccc1	?	0.85µM	1.3µM	0.71µM	28µM
CCN(CC)CCCNC(=O)c1ccc2c3n(nc2c1)-c1ccc(Cl)cc1CO3	?	?	0.89µM	?	/
O=C(NCc1cccc(Cl)c1)C1CCN(c2nn3cc(-c4ccc(F)cc4)nc3s2)CC1	/	.	/	/	/
O=C(Cc1ccccc1)NCC(=O)OCC(=O)c1cccs1	.	.	.	.	.
O=C(Nc1ccc2oc(-c3cccnc3)nc2c1)c1ccc(Br)cc1	/	.	/	/	.
Cc1cc(C)c(S(=O)(=O)c2cccc(Br)c2C)c(Cl)n1	.	.	.	.	/
Cc1ccc(NS(=O)(=O)c2cc(NC(=O)c3ccc4c(c3)NC(=O)CS4)ccc2C)c(C)c1	.	.	.	.	.
Cc1ccc(C(=O)NCCc2ccc(F)cc2)s1	?	9.5µM	2.8µM	1.4µM	4.5µM
CN(C)CCOC(=O)c1ccc(N)cc1	/	/	/	/	.[9.22 µM]
Cc1ccc(NC(=O)COc2ccccc2C(N)=O)cc1S(=O)(=O)N1CCCCCC1	.	24µM	.	.	/
COc1ccc(C(=O)CN2CCN(S(=O)(=O)c3ccc(C(C)C)cc3)CC2)cc1	/	.	/	/	/
Cc1c([N+](=O)[O-])cc(S(=O)(=O)Nc2ccc(-c3ccc(N4CCCC4)nn3)cc2)cc1[N+](=O)[O-]	.	19µM	.	.	/
CC(=O)c1cccc(Nc2nn(-c3ccc(OC(F)(F)F)cc3)nc2C(C)=O)c1	/	6µM	/	/	.
CC(C)(C)C1CCc2nc(NC(=O)COc3ccccc3[N+](=O)[O-])sc2C1 (stereo not given)	/	.	/	/	/
COC(=O)C(Cc1ccccc1)NC(=O)c1ccc(C)cc1 (stereo not given)	.	6µM	.	.	.
Cc1ccc(-c2cc(C(=O)NCc3ccc4c(c3)OCO4)[nH]n2)c(O)c1C	.	19µM	.	.	.
Oc1ccc(Br)cc1-c1cc(-c2ccccc2F)[nH]n1	.	.[2.3 µM]	.	.	?
Cc1cc(NC(=O)c2ccc(Cn3nc(C)c(Br)c3C)o2)no1	.	.	.	.	20µM
COc1ccc(N2CCN(c3cc(C)c4ccccc4n3)CC2)cc1	.	.	.	.	.
Cc1ccc(N(CC2CO2)S(=O)(=O)c2ccccc2[N+](=O)[O-])cc1 (stereo not given)	.	.	.	.	/
COc1ccc(Cc2nc3ccc(C(=O)NCCc4ccc(OC)c(OC)c4)cc3o2)cc1	/	.	/	/	/
SMILES	ELG1 genotoxic	FLuc counter	Rab9 prom act	NPC1 prom act	SMN2 splice up
COC(=O)c1ccc(Cn2nc(-c3ccc(C)cc3)ccc2=O)cc1	.	.	.[1.84 µM]	.	.
C=C(C)CN(CC)C(=O)CCc1nnc(CCCc2ccccc2)o1	?	12µM	3.16µM	3.55µM	/
CCc1nnc(NC(=O)c2ccc3c(=O)n4c(nc3c2)CCCCC4)s1	.	27µM	.	.	/
O=C(NCC1COc2ccccc2O1)c1cc2ccccc2o1 (stereo not given)	.	13µM	.	.	.
Cc1cc(C(=O)Nc2nc3ccc(S(C)(=O)=O)cc3s2)c(C)o1	8.2µM	0.849µM	3.16µM	?	5.62µM
COc1cccc(CNC(=O)CN(c2cc(C)cc(C)c2)S(=O)(=O)c2c(C)noc2C)c1	.	.	3.5µM	.	.
COCCCNC(=O)CSc1nc2cc3c(cc2c(=O)n1CCCCCC(=O)NCCc1ccc(OC)c(OC)c1)OCO3	/	.	/	/	/
COc1ccc(CCN2C(=NC(=O)CC(C)C)SC3CS(=O)(=O)CC32)cc1 (stereo not given)	.	.	.	.	.
O=C1c2ccccc2C(=O)N1CCSc1nncs1	.	.	.	.	.
CCOC(=O)c1ccc(NC(=O)/C=C/c2cccs2)cc1	.	11µM	?	?	?
